12-LOX inh – Primary qHTS assay for inhibitors of human arachidonate 12S-lipoxygenase (ALOX12): Round 2; AID 1671190, 2021; purified 12hLO, xylenol orange hydroperoxide absorbance; Potency, µM (series often up to 108 µM), for inactives: at the top dose activity change, negative = inhibition, usual class: inhibitors; 1.1% of 580,000 active; Polyunsaturated fatty acid lipoxygenase ALOX12 (Homo sapiens), P18054; further: on the % scale 0 is the no-effect control and ±100 the full control effect
Target sequence (P18054 whole entry, looked up): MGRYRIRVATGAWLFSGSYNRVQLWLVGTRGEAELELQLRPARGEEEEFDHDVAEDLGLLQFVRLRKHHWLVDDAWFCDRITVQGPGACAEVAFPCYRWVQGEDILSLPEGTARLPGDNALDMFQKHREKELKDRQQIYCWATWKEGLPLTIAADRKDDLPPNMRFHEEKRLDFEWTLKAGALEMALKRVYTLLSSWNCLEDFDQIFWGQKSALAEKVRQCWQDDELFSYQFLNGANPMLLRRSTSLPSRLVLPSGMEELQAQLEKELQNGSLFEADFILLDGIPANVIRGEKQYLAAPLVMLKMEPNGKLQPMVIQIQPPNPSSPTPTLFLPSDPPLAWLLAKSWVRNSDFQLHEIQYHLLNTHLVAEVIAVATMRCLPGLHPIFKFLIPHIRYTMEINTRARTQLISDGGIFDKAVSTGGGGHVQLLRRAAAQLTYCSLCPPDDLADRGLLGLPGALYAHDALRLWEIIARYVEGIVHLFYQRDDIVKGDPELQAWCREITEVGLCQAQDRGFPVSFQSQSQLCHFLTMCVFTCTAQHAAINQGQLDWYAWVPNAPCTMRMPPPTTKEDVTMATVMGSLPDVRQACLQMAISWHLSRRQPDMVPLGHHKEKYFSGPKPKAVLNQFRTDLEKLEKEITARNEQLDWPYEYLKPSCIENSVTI
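Hydroperoxide product was detected by ferrous iron/xylenol orange as the 573 to 405 nm absorbance ratio. Arachidonic acid at 40 uM (final) was turned over for 30 min at room temperature by 150 nM human 12hLO, pH 7.0 Hepes buffer, after 15 min compound preincubation.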
Anesthetic bind – qHTS Assay for Identification of Novel General Anesthetics; AID 485281, 2010; apoferritin/1-aminoanthracene competitive binding, fluorescence; Potency, µM (titrated, usually from 77.5 µM), without a hit: at the top dose activity change, negative = displacement, actives largely listed as inhibitors; Ferritin light chain (Equus caballus), P02791; 0.074% of 350,000 active; further: on the % scale 0 is the no-effect control and ±100 the full control effect; nearly all actives have a fitted effect of over 20% in size
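Steps: apoferritin (10 uM) was premixed with half-saturated 1-AMA in PBS, compounds were pin-transferred, plates stood 10 min at room temperature, fluorescence was read at 380/535 nm, and curves were fitted with a Hill equation.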
Glioma ERSR ind – qHTS for Inducers of the Endoplasmic Reticulum Stress Response (ERSR) in Human Glioma: qHTS; Potency, µM, without a hit: at the top dose activation, hits mostly activators; U87-MG GRP78 promoter luciferase reporter, 16 h; 0.02% of 420,000 active; AID 602332, 2012; further: series mostly up to about 76 µM; % of control where 0% means no effect; nearly all actives have a fitted effect of over 35% in size
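ERSR induction read as luciferase luminescence (Bright-Glo, 10 min at room temperature) in stably transfected human U87-MG glioma cells exposed to compounds for 16 h, using GRP78 as sensor.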
Chronic BCR inh – qHTS Assay to Find Inhibitors of Chronic Active B-Cell Receptor Signaling. ABC-DLBCL IkBa-CBG/CBR reporter, luminescence ratio, 4 h. Potency, µM (titrated, usually from 46.1 µM), for inactives: at the highest dose activity change, negative = inhibition, actives largely listed as inhibitors. 0.05% of 340,000 active. AID 493014, 2011; active means well fitted inhibition curve with a large enough effect in the signal ratio, with a control signal flat, not every such curve was filed as active; inconclusive means small, poorly fitted or top-dose-only effect, or effect the other way, or a change in a side signal; the % refers to the signal ratio;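 further: plate controls were basal doxycycline-induced cells for no effect and cells given 10 µM MG132 for full effect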
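Cell line TMD8 (human ABC DLBCL), stably expressing tet-inducible CBG68-IkBa fusion and CBR; IMDM/0.5% FBS; cpd up to 46 uM; dox induction, 4 h, 37C/5% CO2; dual luminescence; green/red ratio; MG132 control.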
* marks the source's active call; other numbers are inactive results; u = inconclusive; x = not tested or not shown; [ ] = remark or other dose. Rows were chosen to be rich in hits. Some 1.1% of all compounds tested hit in one or more screens of this group. Unless noted, the call rests on the fitted dose curve; in most records, active means well fitted curve in the direction sought with a large enough effect; inconclusive means small, poorly fitted or top-dose-only effect, or another doubt; inactive means no such curve, though single readings can be large; an effect the other way counts as inactive or inconclusive. Potency means the concentration at half of the fitted maximal effect.

SMILES	12-LOX inh	Anesthetic bind	Glioma ERSR ind	Chronic BCR inh
CCCCOc1cccc(C(=O)NC(=S)Nc2cccc(NC(=O)c3ccccc3Cl)c2)c1	11µM*	-6%	1%	-7%
CC(C)N(CC#CCC1(O)c2ccccc2-c2ccccc21)CCO	7.9µM*	5%	-3%	3%
O=C1COc2ccc(-c3csc(NCC4CCCO4)n3)cc2N1 (configuration not stated)	45µM*	u	4%	-1%
CC(C)C(=O)N1CCN(c2nc3c(s2)CC(C(=O)Nc2ccc(Cl)cc2)CC3)CC1 (configuration not stated)	32µM*	x	x	x
COc1ccc(Cc2c(-c3cccc(Cl)c3)nc3c(C)cc(Br)cn23)c(C)c1	7.9µM*	x	-4%	x
Cc1ccc(NC(=S)NCc2ccc(Cl)cc2)c(C)c1	35µM*	-6%	6%	u
CCOC(=O)c1sc(NC(=S)NC(=O)C23CC4CC(CC(C4)C2)C3)cc1C	35µM*	-5%	-3%	0%
CCc1ccc(NC(=O)c2ccc(OCc3ccccc3)cc2)cc1	-2%	x	x	x
CC[N+](C)(CC)CC(=O)OCC1C(C)C=C(C)CC1C (configuration not stated)	u	-5%	-3%	13%
Cc1cccc(NS(=O)(=O)c2cc(-c3cnc(C)o3)ccc2C)c1	-2%	x	x	x
CCNC(=O)Nc1ccc2c(c1)c(=O)n(C)n2Cc1ccc(Cl)cc1	14µM*	x	1%	x
CC(=O)Oc1ccc2c(C)c(CCC(=O)NCc3nc(-c4ccccc4)no3)c(=O)oc2c1	-3%	x	x	x
COc1ccc(NC(=S)NCCSc2ccc(C)cc2)c(OC)c1	35µM*	x	0%	x
O=C(NC(=S)NCCN1CCOCC1)c1ccc(F)cc1	5%	-9%	0%	1%
COc1ccc(/C=C/C(=O)c2ccc(O)c(CCCl)c2)cc1C	32µM*	x	x	x
O=C(Nc1nccs1)C12CC3CC(CC(C3)C1)C2	2%	x	x	x
COc1cccc(C2CC(=O)Nc3cc(OC)c(OC)c(OC)c32)c1OC (configuration not stated)	154%	-12%	-2%	u
Cc1cc(C)c(NC(=S)NCCO)c(C)c1	9%	-3%	-4%	-8%
O=C(NC(=S)NCc1ccccc1)c1cccc(Cl)c1	28µM*	-23%	-1%	-7%
O=C(CCN1CCC(c2ccccc2)C1)c1ccc2ccccc2c1 (configuration not stated)	16µM*	x	x	x
CN1CCN(c2ncc3nc(-c4ccccc4)c(=O)n(Cc4ccc(F)cc4)c3n2)CC1	35µM*	x	-4%	x
Oc1c(Cl)cc(Cl)cc1Sc1cc(Cl)cc(Cl)c1O	x	u	-3%	u
Cc1ccccc1CN1CCN2C(=O)N(C3CCCCC3)C[C@H]2C1	9%[176 µM]	x	x	x
Clc1ccccc1-c1nccc(NCCN2CCOCC2)n1	45µM*	x	-1%	x
Cc1c(CC(=O)NCc2ccc3c(c2)OCO3)c(=O)oc2cc(O)c(Cl)cc12	-11%	x	x	x
SMILES	12-LOX inh	Anesthetic bind	Glioma ERSR ind	Chronic BCR inh
CC[N+](CC)(CC)CCCOC(=O)C1(c2ccccc2)CCCC1	20µM*	x	x	x
O=C(Nc1c(NC2CCCC2)c2ccccc2oc1=O)c1ccccc1F	46%	x	x	x
COc1ccc(C(=O)N2CCN(c3ccc(NC(=O)c4cccs4)cc3)CC2)cc1	64%	-1%	-2%	-1%
C/C(=N\NC(=S)NCc1ccccc1)c1ccccc1	40µM*	-12%	8%	u
CCS(=O)c1ccccc1C(=O)NCc1ccc(C)cc1 (configuration not stated)	18µM*	x	x	x
Cc1ccsc1CN1CCC(C2CCN(S(C)(=O)=O)CC2)C1 (configuration not stated)	89%	x	x	x
COc1ccc(-c2cnc(C(N)=O)c(=O)[nH]2)cc1	6.3µM*	x	0%	x
Cc1ccc(CNc2oc(-c3ccc(S(=O)(=O)N4CCc5ccccc5C4)cc3)nc2C#N)cc1	15%	x	x	x
COc1ccc2[nH]cc(CCNc3ccnc(-c4cccc(NS(C)(=O)=O)c4)n3)c2c1	40µM*	-12%	0%	x
FC(F)(F)c1ccccc1Cc1c(-c2ccco2)nc2ccc(Cl)cn12	199%	x	-12%	x
COCCCNCCCOc1ccc(C(C)(C)c2ccccc2)cc1	u	u	-6%	-1%
COc1ccccc1Nc1n[nH]c(=S)s1	14µM*	-16%	-3%	u
CC(=O)Oc1ccc(C(=O)Nc2ccccc2C(=O)Nc2ccc(C(=O)O)cc2)cc1	4.5µM*	-10%	-1%	6%
O=C(O)c1cc(O)c2c(c1)[C@@H]([C@H]1c3cc(C(=O)O)cc(O)c3C(=O)c3c(O[C@@H]4O[C@H](CO)[C@@H](O)[C@H](O)[C@H]4O)cccc31)c1cccc(OC3O[C@H](CO)[C@@H](O)[C@H](O)[C@H]3O)c1C2=O (some centres not stated)	50µM*	x	-5%	0%
CCN1C(=O)[C@H]2[C@@H](c3ccc(OC)cc3)N[C@]3(CCCN(Cc4ccc(C(F)(F)F)cc4)C3=O)[C@H]2C1=O	32µM*	x	-2%	x
Cn1c(-c2ccc(F)cc2)cnc1NCc1cccc(F)c1	u	-10%	-1%	u
Cc1ccccc1-n1nnnc1C1(NCc2ccccc2)CCCC1	-8%	x	x	x
COc1ccc(C(=O)NC(=S)N(Cc2ccccc2)Cc2ccccc2)cc1	35µM*	-7%	-1%	u
O=C1NC[C@H](Cc2ccccc2)N(C[C@H]2CCCN2C[C@H](Cc2ccc(O)cc2)N2C[C@H](Cc3ccc(O)cc3)N(CC3CCCCCC3)C(=O)C2=O)C1=O	16µM*	x	0%	x
Cc1ccccc1C(=O)Nc1ccc2c(c1)nc(CN1CCC(C)CC1)n2C	6%	x	x	x
COc1cc(/C=C/c2nc(C#N)c(NCc3ccc(F)cc3)o2)cc(OC)c1OC	-9%	x	x	x
Cc1ccccc1NCc1ccc([N+](=O)[O-])s1	0%	8.9µM*	4%	-1%
O=C(c1ccc(F)cc1Cl)N1CCC2(CC1)NC(=O)N(Cc1ccccc1)C2=O	-16%	x	x	x
COc1ccc(C2CC(c3cccc(F)c3)=NN2c2ccc(S(N)(=O)=O)cc2)cc1 (configuration not stated)	32µM*	x	3%	0%
Cc1cc2cc(CNC(=S)Nc3cccc(Br)c3)ccc2[nH]1	28µM*	x	x	x
SMILES	12-LOX inh	Anesthetic bind	Glioma ERSR ind	Chronic BCR inh
COCCCNC(=O)Cc1c(C)c2ccc(OC)c(OC)c2oc1=O	55%	x	x	x
COc1ccc(OC)c(CN2CCC(Cc3ccccc3)CC2)c1	u	4%	-2%	8%
COc1ccc(Nc2nc(N3CCOCC3)c3cnn(C)c3n2)cc1	10%	x	x	x
COCCSc1ccccc1C(=O)Nc1nnc(COC)s1	u	-3%	-1%	u
Cc1ccc(NC(=S)NCCSc2ccc(Cl)cc2)c(C)c1	u	78%	-2%	u
CCN(CC(=O)Nc1ccc(OC)cc1)C(=O)c1ccc2c(c1)NC(=O)CS2	8.9µM*	x	-3%	11%
CSCCC(NS(=O)(=O)c1cccs1)C(=O)Nc1ccc(C)c(Cl)c1 (configuration not stated)	50µM*	-10%	-3%	x
Cc1ccc(NC(=O)c2nc3ccccc3nc2N2CCN(C)CC2)cc1Cl	2%	x	x	x
CCCOc1cccc(C2C(C(=O)c3ccc(C)o3)=C(O)C(=O)N2c2nc(C)c(C(C)=O)s2)c1 (configuration not stated)	1.3µM*	u	-1%	u
N#CC(=C(N)Sc1ccccc1N)C(C#N)=C(N)Sc1ccccc1N	22µM*	x	x	x
CCn1c(=O)c2c(nc(-n3nc(C)cc3C)n2CC)n(C)c1=O	31%	x	x	x
CCOc1ccccc1NC(=S)Nc1ncccc1C	11µM*	-11%	1%	-11%
CCCC(C)C(=O)Nc1nc(C)c(-c2csc(Nc3ccccc3OC)n2)s1 (configuration not stated)	45µM*	u	-2%	2%
CC(Sc1nnc(-c2ccco2)o1)C(=O)Nc1ccc2c(c1)OCO2 (configuration not stated)	-35%	x	x	x
O=C(COc1ccc([N+](=O)[O-])cc1)Nc1ccc2oc(-c3ccc(F)cc3)nc2c1	7.9µM*	x	x	x
CC(O)c1cc2n(n1)CCCN(C(=O)CCc1cn3ccccc3n1)C2 (configuration not stated)	33%	x	x	x

High-throughput results: PubChem BioAssay, National Center for Advancing Translational Sciences (NCATS)
